Data reported in PubChem BioAssay AID1159580 (chemical genetic matrix, 2015).
Values joined by “and” are separate entries in the source; they are usually repeats but may differ in a detail not shown here. Equal entries are not always repeated. About 2,000 (36%) of roughly 5,500 compounds were called active. Another 18% or so got no clear call; they are omitted. Rule as the data show it: active = normalized growth mostly below about 0.91 (no sharp cut-off); inconclusive = no clear call, values can overlap the other calls; inactive = mostly above about 0.92. Some of the results follow.

Test: chemical genetic growth profiling, strain panel (AID 1159580);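 also: tested at 20 µM; growth read once vehicle control cultures reached saturation at 30 °C; 1 = growth at the plate median or of vehicle wells; lower values mean less growth of the strain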
Conditions: growth OD

Measured: normalized growth

COC(=O)COc1ccc(Cl)cc1Cl
inactive: S. cerevisiae deletion strains, locus YAL013W, strain DEP1, active compounds read low 1 | S. cerevisiae deletion strains, locus YBR021W, strain FUR4, active compounds read low 1.01 | S. cerevisiae deletion strains, locus YBR229C, strain ROT2, active compounds read low 1.01 | S. cerevisiae deletion strains, locus YCL029C, strain bik1, active compounds read low 1.02 | S. cerevisiae deletion strains, locus YDL035C, strain GPR1, active compounds read low 1.02 | S. cerevisiae deletion strains, locus YDL074C, strain BRE1, active compounds read low 1.03 | S. cerevisiae deletion strains, locus YDL101C, strain DUN1, active compounds read low 1.01 | S. cerevisiae deletion strains, locus YDL134C, strain PPH21, active compounds read low 1.01 | S. cerevisiae deletion strains, locus YDL185W, strain tfp1, active compounds read low 1.01 | S. cerevisiae deletion strains, locus YDL192W, strain arf1, active compounds read low 1.02 | S. cerevisiae deletion strains, locus YDR101C, strain arx1, active compounds read low 1.02 | S. cerevisiae deletion strains, locus YDR150W, strain NUM1, active compounds read low 1 | S. cerevisiae deletion strains, locus YDR162C, strain NBP2, active compounds read low 0.996 | S. cerevisiae deletion strains, locus YDR318W, strain mcm21, active compounds read low 1.02 | S. cerevisiae deletion strains, locus YDR388W, active compounds read low 1.02 | S. cerevisiae deletion strains, locus YDR502C, strain sam2, active compounds read low 1.02 | S. cerevisiae deletion strains, locus YEL061C, strain CIN8, active compounds read low 1 | S. cerevisiae deletion strains, locus YER110C, active compounds read low 1.01 | S. cerevisiae deletion strains, locus YER155C, strain BEM2, active compounds read low 1 | S. cerevisiae deletion strains, locus YER167W, strain BCK2, active compounds read low 1 | S. cerevisiae deletion strains, locus YGL078C, strain dbp3, active compounds read low 1.01 | S. cerevisiae deletion strains, locus YGL086W, strain mad1, active compounds read low 1 | S. cerevisiae deletion strains, locus YGL248W, strain PDE1, active compounds read low 1.01 | S. cerevisiae deletion strains, locus YGR078C, strain PAC10, active compounds read low 1.02 | S. cerevisiae deletion strains, locus YGR135W, strain pre9, active compounds read low 1.02 | S. cerevisiae deletion strains, locus YGR229C, strain SMI1, active compounds read low 1.01 | S. cerevisiae deletion strains, locus YGR252W, strain gcn5, active compounds read low 1.04 | S. cerevisiae deletion strains, locus YHR030C, strain SLT2, active compounds read low 1.01 and 1.04 | S. cerevisiae deletion strains, locus YHR079C, strain IRE1 (second series), active compounds read low 1.01 | S. cerevisiae deletion strains, locus YHR079C, strain IRE1, active compounds read low 1.03 | S. cerevisiae deletion strains, locus YHR094C, strain hxt1, active compounds read low 1.02 | S. cerevisiae deletion strains, locus YHR129C, strain ARP1, active compounds read low 1.01 | S. cerevisiae deletion strains, locus YHR200W, strain rpn10, active compounds read low 1.01 | S. cerevisiae deletion strains, locus YIL066C, strain RNR3, active compounds read low 1.02 | S. cerevisiae deletion strains, locus YIL073C, strain SPO22, active compounds read low 1.08 | S. cerevisiae deletion strains, locus YIL125W, strain kgd1, active compounds read low 1.01 | S. cerevisiae deletion strains, locus YIR030C, strain dcg1, active compounds read low 1.02 | S. cerevisiae deletion strains, locus YJL095W, strain BCK1, active compounds read low 1 and 1.05 | S. cerevisiae deletion strains, locus YJL134W, strain LCB3, active compounds read low 1 | S. cerevisiae deletion strains, locus YJL168C, strain set2, active compounds read low 1.02 | S. cerevisiae deletion strains, locus YJL187C, strain SWE1 (second series), active compounds read low 1.01 | S. cerevisiae deletion strains, locus YJR043C, strain POL32, active compounds read low 1.01 | S. cerevisiae deletion strains, locus YJR066W, strain TOR1, active compounds read low 0.975 | S. cerevisiae deletion strains, locus YJR075W, strain HOC1, active compounds read low 1.01 | S. cerevisiae deletion strains, locus YKL009W, strain mrt4, active compounds read low 1.03 | S. cerevisiae deletion strains, locus YKL068W, active compounds read low 1.01 | S. cerevisiae deletion strains, locus YKL085W, strain MDH1 (second series), active compounds read low 0.993 | S. cerevisiae deletion strains, locus YKL085W, strain MDH1, active compounds read low 0.993 | S. cerevisiae deletion strains, locus YKL190W, strain CNB1, active compounds read low 1.01 | S. cerevisiae deletion strains, locus YKR001C, strain vps1, active compounds read low 1.04 | S. cerevisiae deletion strains, locus YLR039C, strain RIC1, active compounds read low 1.02 | S. cerevisiae deletion strains, locus YLR058C, strain SHM2, active compounds read low 1.02 | S. cerevisiae deletion strains, locus YLR102C, strain apc9, active compounds read low 1.01 | S. cerevisiae deletion strains, locus YLR113W, strain HOG1, active compounds read low 0.974 | S. cerevisiae deletion strains, locus YLR262C, strain YPT6, active compounds read low 1.06 | S. cerevisiae deletion strains, locus YLR268W, strain sec22, active compounds read low 1.03 | S. cerevisiae deletion strains, locus YLR330W, strain CHS5, active compounds read low 1.01 | S. cerevisiae deletion strains, locus YLR342W, strain FKS1 (second series), active compounds read low 1.01 | S. cerevisiae deletion strains, locus YLR371W, strain rom2, active compounds read low 1.01 | S. cerevisiae deletion strains, locus YLR418C, strain cdc73, active compounds read low 1.04 | S. cerevisiae deletion strains, locus YML016C, strain PPZ1, active compounds read low 1.01 | S. cerevisiae deletion strains, locus YML032C, strain rad52, active compounds read low 1.02 | S. cerevisiae deletion strains, locus YML124C, strain tub3, active compounds read low 1.02 | S. cerevisiae deletion strains, locus YMR078C, strain ctf18, active compounds read low 1.03 | S. cerevisiae deletion strains, locus YMR223W, strain ubp8, active compounds read low 1.02 | S. cerevisiae deletion strains, locus YMR263W, strain SAP30, active compounds read low 1 | S. cerevisiae deletion strains, locus YMR307W, strain GAS1, active compounds read low 1.02 | S. cerevisiae deletion strains, locus YNL067W, strain RPL9B, active compounds read low 1 | S. cerevisiae deletion strains, locus YNL128W, strain TEP1, active compounds read low 1.01 | S. cerevisiae deletion strains, locus YNL153C, strain GIM3, active compounds read low 1.01 | S. cerevisiae deletion strains, locus YNL183C, strain NPR1, active compounds read low 0.969 | S. cerevisiae deletion strains, locus YNL233W, strain BNI4, active compounds read low 1 | S. cerevisiae deletion strains, locus YNL250W, strain rad50, active compounds read low 1.01 | S. cerevisiae deletion strains, locus YNL271C, strain bni1, active compounds read low 1 | S. cerevisiae deletion strains, locus YNL298W, strain CLA4, active compounds read low 1.04 | S. cerevisiae deletion strains, locus YNL307C, strain MCK1, active compounds read low 1.03 | S. cerevisiae deletion strains, locus YNL322C, strain KRE1, active compounds read low 1.01 | S. cerevisiae deletion strains, locus YNR052C, strain pop2, active compounds read low 1.03 | S. cerevisiae deletion strains, locus YOL006C, strain TOP1, active compounds read low 1.02 | S. cerevisiae deletion strains, locus YOL012C, strain htz1 1.19 | S. cerevisiae deletion strains, locus YOL147C, strain pex11, active compounds read low 1.01 | S. cerevisiae deletion strains, locus YOR061W, strain CKA2, active compounds read low 0.997 | S. cerevisiae deletion strains, locus YOR069W, strain VPS5, active compounds read low 1 | S. cerevisiae deletion strains, locus YOR136W, strain idh2, active compounds read low 1.02 | S. cerevisiae deletion strains, locus YOR144C, strain elg1, active compounds read low 1.02 | S. cerevisiae deletion strains, locus YOR184W, strain ser1, active compounds read low 1.03 | S. cerevisiae deletion strains, locus YOR231W, strain MKK1, active compounds read low 1.04 | S. cerevisiae deletion strains, locus YOR316C, strain cot1, active compounds read low 1.01 | S. cerevisiae deletion strains, locus YPL055C, strain LGE1, active compounds read low 1.02 | S. cerevisiae deletion strains, locus YPL241C, strain CIN2, active compounds read low 1 | S. cerevisiae deletion strains, locus YPL256C, strain CLN2, active compounds read low 1.05 | S. cerevisiae deletion strains, locus YPR119W, strain clb2, active compounds read low 1.01 | S. cerevisiae deletion strains, locus YPR141C, strain kar3, active compounds read low 1.01 | S. cerevisiae deletion strains, locus YPR163C, strain tif3, active compounds read low 1.02 | S. cerevisiae deletion strains, locus YPR167C, strain met16, active compounds read low 1.01 | S. cerevisiae deletion strains, strain wtn01, active compounds read low 1.01 | S. cerevisiae strains, strain wild type, active compounds read low 1
